# Measurements published in the supplement of paper PMC8728848.
# The sample as a whole holds a higher share of the strongest signals than the screen did.
# Columns and labels:
# Experiment in all cases: glycan array binding signal (z-score within array); higher = stronger binding
# Settings in all cases: glycan notation: IUPAC condensed, linker removed
# [1] = tested on: Fuc(a1-2)[GalNAc(a1-3)]Gal(b1-4)GlcNAc(b1-3)Gal(b1-4)GlcNAc
# Outline: (§1)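 Glycan array data came from 3228 arrays in the Consortium for Functional Glycomics database, and only arrays with an available protein sequence were kept. Glycan names were put into IUPAC-condensed notation, and columns mapping to the same glycan were averaged. The binding signal is a within-array Z-score, averaged across arrays of one protein sequence run at different concentrations or buffers and across linkers. A negative Z-score can be read as non-binding.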
# [2] = tested on: Fuc(a1-2)[GalNAc(a1-3)]Gal(b1-4)GlcNAc(b1-6)GalNAc
# Outline: as §1
# [3] = tested on: Fuc(a1-2)[GalNAc(a1-3)]Gal(b1-3)GlcNAc(b1-2)Man(a1-3)[Fuc(a1-2)[GalNAc(a1-3)]Gal(b1-3)GlcNAc(b1-2)Man(a1-6)]Man(b1-4)GlcNAc(b1-4)GlcNAc
# Outline: as §1
# [4] = tested on: Fuc(a1-2)[GalNAc(a1-3)]Gal(b1-3)GlcNAc
# Outline: as §1
# [5] = tested on: Fuc(a1-2)[GalNAc(a1-3)]Gal(b1-3)GlcNAc(b1-3)GalNAc
# Outline: as §1
# [6] = tested on: Fuc(a1-2)[GalNAc(a1-3)]Gal(b1-4)GlcNAc(b1-2)Man(a1-3)[Fuc(a1-2)[GalNAc(a1-3)]Gal(b1-4)GlcNAc(b1-2)Man(a1-6)]Man(b1-4)GlcNAc(b1-4)GlcNAc
# Outline: as §1
# [7] = tested on: Fuc(a1-2)[GalNAc(a1-3)]Gal(b1-4)GlcNAc(b1-3)Gal(b1-4)GlcNAc(b1-3)Gal(b1-4)GlcNAc
# Outline: as §1
# [8] = tested on: Fuc(a1-2)[GalNAc(a1-3)]Gal(b1-3)GlcNAc(b1-6)GalNAc
# Outline: as §1
# [9] = tested on: Fuc(a1-2)[GalNAc(a1-3)]Gal(b1-4)GlcNAc(b1-2)Man
# Outline: as §1
# [10] = tested on: Fuc(a1-2)[GalNAc(a1-3)]Gal(b1-4)GlcNAc(b1-3)GalNAc
# Outline: as §1
# PILRb (Mus musculus), Q2YSF2, sequence (Q2YSF2 entry or part of it): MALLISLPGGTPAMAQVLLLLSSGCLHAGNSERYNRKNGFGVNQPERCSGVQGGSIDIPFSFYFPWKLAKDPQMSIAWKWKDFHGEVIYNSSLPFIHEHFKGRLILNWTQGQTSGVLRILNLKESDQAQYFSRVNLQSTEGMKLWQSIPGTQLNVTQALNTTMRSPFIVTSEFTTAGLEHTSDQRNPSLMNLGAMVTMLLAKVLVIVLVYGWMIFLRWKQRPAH
# CHI3L1 (Homo sapiens), P36222, sequence (P36222 whole entry): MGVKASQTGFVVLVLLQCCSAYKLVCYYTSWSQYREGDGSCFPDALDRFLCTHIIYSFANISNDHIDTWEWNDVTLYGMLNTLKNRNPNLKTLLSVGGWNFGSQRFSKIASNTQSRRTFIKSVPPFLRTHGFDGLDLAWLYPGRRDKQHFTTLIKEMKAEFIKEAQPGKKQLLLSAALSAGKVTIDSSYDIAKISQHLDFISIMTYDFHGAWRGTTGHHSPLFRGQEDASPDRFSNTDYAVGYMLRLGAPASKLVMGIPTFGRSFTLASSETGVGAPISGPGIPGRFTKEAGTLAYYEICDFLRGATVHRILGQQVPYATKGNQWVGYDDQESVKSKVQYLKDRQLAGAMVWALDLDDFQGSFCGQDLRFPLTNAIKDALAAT
# Aggrecan (Rattus norvegicus), NP_071526, sequence (chain, as listed by the source): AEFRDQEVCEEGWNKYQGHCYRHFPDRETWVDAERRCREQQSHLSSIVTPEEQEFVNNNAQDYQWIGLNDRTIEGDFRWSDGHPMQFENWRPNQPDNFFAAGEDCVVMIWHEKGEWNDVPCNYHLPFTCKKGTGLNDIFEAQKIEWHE
# Avaren (Actinomycete K97), sequence (chain, as listed by the source): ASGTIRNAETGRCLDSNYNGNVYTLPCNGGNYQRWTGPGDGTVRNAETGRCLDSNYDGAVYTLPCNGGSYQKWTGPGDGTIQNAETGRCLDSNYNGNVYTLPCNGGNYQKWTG
# 6RG (Lolium perenne), B9U140, sequence (B9U140 entry or part of it): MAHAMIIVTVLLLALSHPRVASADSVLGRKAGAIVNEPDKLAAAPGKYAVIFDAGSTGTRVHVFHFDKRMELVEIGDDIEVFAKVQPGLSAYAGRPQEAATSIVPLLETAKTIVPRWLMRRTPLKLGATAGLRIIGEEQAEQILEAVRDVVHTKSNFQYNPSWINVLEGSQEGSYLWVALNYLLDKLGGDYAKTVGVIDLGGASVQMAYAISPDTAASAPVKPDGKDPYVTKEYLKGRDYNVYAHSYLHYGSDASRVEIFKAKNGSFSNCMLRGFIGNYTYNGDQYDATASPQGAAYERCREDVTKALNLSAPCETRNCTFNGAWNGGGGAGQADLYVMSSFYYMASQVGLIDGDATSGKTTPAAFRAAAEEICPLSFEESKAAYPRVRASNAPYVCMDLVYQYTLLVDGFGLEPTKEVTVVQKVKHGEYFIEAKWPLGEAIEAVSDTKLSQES
substance,measurement,setting,value
"Siglec-8 (Homo sapiens), Q9NYZ4",glycan array binding signal (z-score),[1]; mutation: R125K,-0.346
same,glycan array binding signal (z-score),[2]; mutation: R125K,-0.119
"Aggrecan (Rattus norvegicus), NP_071526",glycan array binding signal (z-score),[3],-0.131
"6RG (Lolium perenne), B9U140",glycan array binding signal (z-score),[4],-0.169
"PILRb (Mus musculus), Q2YSF2",glycan array binding signal (z-score),[5],1.35
same,glycan array binding signal (z-score),[6],-0.328
same,glycan array binding signal (z-score),[7],-0.069
Avaren (Actinomycete K97),glycan array binding signal (z-score),[8],-0.139
MpAFP RI GFP (Marinomonas primoryensis),glycan array binding signal (z-score),[3],-0.022
same,glycan array binding signal (z-score),[9],-0.489
same,glycan array binding signal (z-score),[2],-0.439
"CHI3L1 (Homo sapiens), P36222",glycan array binding signal (z-score),[8],-0.064
same,glycan array binding signal (z-score),[1],-0.12
same,glycan array binding signal (z-score),[10],-0.124
